# Records with an inconclusive call do not appear. Unmarked numbers belong to inactive results. Calls follow the shape of the dose curve; as a rule, active = well fitted inhibition curve with a large enough effect; inconclusive = small, poorly fitted or top-dose-only effect; inactive = flat fitted curve, though single readings scatter.
# Target: Calcium and integrin-binding protein 1 (Homo sapiens) (UniProt Q99828)
# Assay: Primary qHTS for Identification of Calcium Integrin Binding Protein 1 (CIB1) Competitor (AID 1508620);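 also: GST tagged CIB1 binding a fluorescein labelled alphaIIb integrin peptide tracer; top concentration of the series differs between compounds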
# Conditions: CIB1-GST / FITC-alphaIIb peptide fluorescence polarization; series mostly up to 114 µM; activity change, negative = inhibition: at the top concentration
# Method in brief: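 Fluorescence polarization competition: CIB1-GST (1 uM final) preincubated with compound 15 min at room temperature, then FITC-labeled alphaIIb peptide (100 nM final) added for another 15 min. Polarization read at Ex 480/Em 540.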
# % is scaled to controls: 0 for no effect and ±100 for the full control effect.
# Sequence of Calcium and integrin-binding protein 1 (Homo sapiens) (Q99828 whole entry, looked up): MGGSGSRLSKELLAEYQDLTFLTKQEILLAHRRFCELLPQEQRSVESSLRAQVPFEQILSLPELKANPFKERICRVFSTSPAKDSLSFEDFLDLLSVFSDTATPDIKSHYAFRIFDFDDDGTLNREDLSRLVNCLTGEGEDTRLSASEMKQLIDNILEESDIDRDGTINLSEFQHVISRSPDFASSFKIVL
row,Structure (SMILES),"activity change, negative = inhibition"
1,Cc1nnc(-c2cnn(C)c2N)n1CCCn1cccc1,1.25%
2,CC(C)c1ccccc1-c1ncc(N(C)C)c(NCc2ccc(-c3cccnc3)cc2)n1,0.002%
3,O=C(Nc1cc(F)cc(F)c1)Nc1nnc(-c2ccncc2)s1,8.45%
4,COc1cccc(C2c3c(ncn(-c4cccc(OC)c4)c3=N)Oc3ccc4ccccc4c32)c1 (stereo unspecified),8.33%
5,Cc1ccnc(NC(=S)N2CCN(c3ccc(O)cc3)CC2)c1,-25.3%
6,COc1ccc(C(=O)Nc2ccc(-c3nc4ccccc4[nH]3)cc2)cc1Br,2.69%
